Compounds with a hit are over-represented: about 1% of the library has one in this group of screens.
gsp ag: agonists of gsp mutant (McCune-Albright syndrome); gsp mutant cells, cAMP HTRF, 30 min; Potency, µM (top dose mostly 76.9 µM), hits mostly activators; actives 0.13% (n = 340,000); AID 624287; active = well fitted activation curve with a large enough effect; inconclusive = small, poorly fitted or top-dose-only effect, or another doubt; inactive = no such curve, though single readings can be large or run the other way; cell line not stated here;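 also: phosphodiesterase inhibitor Ro 20-1724 added with compounds to block cAMP breakdown; nearly all actives have a fitted effect of over 60% in size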
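Cells in DMEM/10% FBS with G418 were pretreated with compounds in DMSO plus […] (300 uM stock) for 30 min at 37C. cAMP was measured by HTRF (cAMP-d2 plus anti-cAMP antibody-K) after 30 min at room temperature.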
RXFP1 antag: antagonists of human relaxin receptor RXFP1; Q9HBX9; HEK293-RXFP1, relaxin-stimulated cAMP HTRF, 30 min; hits give low values; activity change, negative = inhibition, % at 57.5 µM; actives 0.59% (n = 350,000);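 active = activity change of -60% or lower, but not beyond a set lower limit; inconclusive = change between -60% and -40%, or beyond the set limit; inactive = change above -40%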
Target sequence (Q9HBX9 whole entry, looked up): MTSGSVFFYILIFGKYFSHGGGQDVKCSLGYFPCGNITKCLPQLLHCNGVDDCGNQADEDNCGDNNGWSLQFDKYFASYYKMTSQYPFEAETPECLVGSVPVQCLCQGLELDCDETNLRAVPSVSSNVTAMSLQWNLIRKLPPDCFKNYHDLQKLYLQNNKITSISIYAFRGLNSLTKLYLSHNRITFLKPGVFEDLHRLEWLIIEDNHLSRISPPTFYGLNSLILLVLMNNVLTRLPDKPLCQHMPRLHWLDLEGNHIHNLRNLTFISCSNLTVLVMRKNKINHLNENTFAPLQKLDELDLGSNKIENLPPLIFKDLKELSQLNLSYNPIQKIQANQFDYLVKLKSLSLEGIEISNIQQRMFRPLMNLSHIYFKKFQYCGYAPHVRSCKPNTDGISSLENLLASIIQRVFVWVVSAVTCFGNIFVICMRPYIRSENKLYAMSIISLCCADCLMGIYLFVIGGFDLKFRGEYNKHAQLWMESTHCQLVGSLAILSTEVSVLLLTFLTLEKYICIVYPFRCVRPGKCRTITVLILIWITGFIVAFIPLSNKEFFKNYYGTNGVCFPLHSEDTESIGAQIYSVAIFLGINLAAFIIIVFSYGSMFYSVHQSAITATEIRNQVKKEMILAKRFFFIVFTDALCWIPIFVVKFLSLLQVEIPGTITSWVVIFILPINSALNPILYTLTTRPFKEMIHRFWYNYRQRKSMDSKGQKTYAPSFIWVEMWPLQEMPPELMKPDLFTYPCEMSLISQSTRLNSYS
RXFP1 agonist: activates the human relaxin receptor RXFP1 | Q9HBX9 | HEK293T-RXFP1 cAMP TR-FRET, 30 min; response scale: percent of porcine relaxin response, buffer zero | Potency, µM (highest dose often 57.5 µM), usual class: activators | actives 0.3% (n = 370,000) | AID 2676; active = well fitted activation curve with a large enough effect; inconclusive = small, poorly fitted or top-dose-only effect; also: nearly all actives have a fitted effect of over 60% in size
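HEK293T cells stably expressing RXFP1 were pretreated with the PDE4 inhibitor Ro 20174, exposed to compounds for 30 min at 37C, lysed, and cAMP was read by TR-FRET. Data normalized to buffer (basal) and 29 nM porcine relaxin (100%).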
gsp antag: antagonizes gsp, the McCune-Albright syndrome mutation; actives 0.4% (n = 340,000); AID 624288; gsp-mutant cells, cAMP HTRF, 30 min; Potency, µM (doses to about 76.9 µM), actives largely listed as inhibitors; calls by dose curve; cell line not stated here;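 also: intracellular cAMP measured with PDE inhibitor Ro 20-1724 present during compound exposure; nearly all actives have a fitted effect of over 65% in size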
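G418-selected cells were plated in DMEM/10% FBS for 16-24 h at 37C, then treated with compounds plus the PDE inhibitor […] (300 uM solution added) for 30 min at 37C. Intracellular cAMP was measured by HTRF after 30 min lysis at room temperature.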
TSHR antag: antagonists of human thyroid stimulating hormone receptor; activity change, negative = inhibition, % at 11.5 µM; TSHR-expressing cells, TSH-stimulated cAMP HTRF, 2 h; hits give low values; AID 504810; actives 0.2% (n = 330,000); P16473;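 active = activity change below a set negative limit, meaning inhibition stronger than a set level, cut at about -70% in these data; inconclusive = activity change between two set negative limits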
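Cell-based HTRF cAMP assay; TSHR cells + compound, TSH EC80 (4nM final), 2 h, 37 deg C. Lysis with anti-cAMP cryptate and cAMP-d2, 30 min RT, read 665/620 nm.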
Numbers stand for hits; i = inactive; ? = inconclusive; nt = no result given; [ ] = remark or other dose.

SMILES	gsp ag	RXFP1 antag	RXFP1 agonist	gsp antag	TSHR antag
COc1ccc(-c2nc(C(=O)Nc3cccc(C(C)=O)c3)nn2-c2ccccc2Cl)cc1	nt	nt	i	nt	nt
O=C(Nc1ccc(C(=O)N2CCN(c3ccccc3F)CC2)cc1)c1nsc2ccccc12	nt	i	i	nt	nt
Cc1cc(C(=O)COC(=O)Cn2cnc3c2c(=O)n(C)c(=O)n3C)c(C)n1C	3.98µM	i	?	i	i
CCCCCCSc1cccc(-c2nc3ccc(Cl)cn3c2NCCCC)c1	i	nt	nt	i	nt
O=C(NC12CC3CC(CC(C3)C1)C2)c1ccc(Br)o1	i	-110	i	i	i
O=C1c2cccc(NCCCNCCO)c2C(=O)c2cccc(NCCCNCCO)c21	i	?	nt	39.8µM	nt
COCC1CCN(C(=O)c2cc(COc3cccc4cnccc34)on2)CC1	i	i	i	i	i
CCc1ccccc1NC(=O)c1cc(S(=O)(=O)N(CC)c2ccccc2)ccc1F	nt	i	i	nt	nt
Cc1nc2c(cnn2-c2ccccc2Cl)c(=O)n1-c1ccc(N2CCC(C)CC2)cc1	i	i	i	35.5µM	i
O=C(NC(=S)Nc1nc(-c2ccccc2)cs1)c1ccco1	i	-62.5	i	i	i
COc1ccc(NC(=O)N2CCOc3ccc(Cl)cc32)cc1	nt	i	i	nt	nt
O=C(Nc1cc(F)ccc1F)c1cc2nc(-c3ccco3)cc(C(F)(F)Cl)n2n1	nt	i	i	nt	nt
CC(=O)Nc1ccc(-c2csc(N3CCC(C(N)=O)CC3)n2)cc1	nt	nt	nt	nt	i
CCC1Sc2ccc(S(=O)(=O)CCC(=O)NCc3ccc(C)o3)cc2NC1=O (stereo not drawn)	i	i	i	i	i
Cc1ccc2nc(Cl)c(/C=N/NC(=O)c3ccccc3O)cc2c1	i	i	i	35µM	i
Cc1cccc(NC(=O)C2CCN(S(=O)(=O)c3c(C)c(C)cc(C)c3C)CC2)n1	i	-78.8	i	i	i
O=C(CCc1ccccc1)N1CCN(C(=O)CCc2ccccc2)CC1	i	i	nt	i	nt
COC(=O)C1C(=O)c2c([nH]c(C(=O)OC3CCCCC3)c2C)CC1C (stereo not drawn)	i	nt	i	i	i
CCC1CN(C(=O)Nc2cc(C)ccc2OC)c2cc(Cl)ccc2O1 (stereo not drawn)	nt	-61	i	nt	nt
CCOc1cc(/C=C/C(=O)O)ccc1OCCOc1ccc(F)cc1	i[15.4 µM]	i	i	?	i
FC(F)(F)c1nc(N2CCCC2)ncc1-c1nnnn1-c1ccccc1	i	i	i	35µM	i
O=C1c2cccc3c([N+](=O)[O-])ccc(c23)C(=O)N1c1ccccn1	?	i	i	i	i
COc1cccc(/C=N/Nc2ccccc2C(=O)O)c1O	?	i	i	?	i
CCOc1ccc(N(C)C(=O)C2CCN(S(=O)(=O)c3c(C)noc3/C=C/c3ccc(C)cc3)CC2)cc1	nt	i	i	nt	nt
O=C(O)Cn1c(=O)n(Cc2ccc(Br)cc2F)c(=O)c2ccc(Cl)cc21	nt	i	nt	nt	nt
SMILES	gsp ag	RXFP1 antag	RXFP1 agonist	gsp antag	TSHR antag
O=C1C=C(O)c2cccc3cccc1c23	?	i	18µM	i	i
CO[C@@H]1[C@@H](OC)[C@H](C)[C@@](O)(CC(=O)O)O[C@H]1[C@H](C)[C@H]1O[C@@]2(CC[C@@](C)([C@H]3CC[C@@](C)([C@@H]4O[C@@H]([C@H]5O[C@](C)(O)[C@H](C)C[C@@H]5C)C[C@@H]4OC4C[C@H](OC)[C@@H](OC)[C@H](C)O4)O3)O2)C[C@H](O)[C@H]1C (stereo partly drawn)	nt	-66	nt	nt	nt
Cc1cc(Cl)n2nc(C)c(-c3ccc(Cl)cc3)c2n1	i[15.4 µM]	-69	i	i	i
CN(C)Cc1nc2c(c(=O)[nH]1)C1(CCCCC1)Cc1ccccc1-2	i	-62	i	i	i
CCOc1ccc(C(C)=O)cc1CSC(=N)N	i	i	i	i	i
CCCCNc1c(-c2cccc(-c3ccc(OC)cc3)c2)nc2ccc(C)cn12	nt	nt	i	?	-83.5
COc1cc(NC(=O)C(C)Oc2ccccc2)ccc1NC(=O)COc1ccccc1 (stereo not drawn)	i	i	i	40µM	i
CCCCC(=O)NC(c1ccc([N+](=O)[O-])cc1)c1c(O)ccc2ccccc12 (stereo not drawn)	i[15.4 µM]	-62	i	?	i
O=C(C#Cc1ccccc1)c1ccccc1	?	-107	nt	nt	nt
Cc1ccc(-c2cn3nc(N4CCCC(C(=O)NCc5ccccc5F)C4)sc3n2)cc1 (stereo not drawn)	nt	i	i	nt	nt
COc1cccc(NC(=O)Nc2nc(-c3ccc(OC)c(OC)c3)cs2)c1	?	-62.2	i	i	-93.9
O=S(=O)(NCCC1=CCCCC1)c1ccccc1Br	i	i	i	i	i
CCC1SC(=NC(=O)c2ccc(Cl)c(Cl)c2)NC1=O (stereo not drawn)	i	i	i	13µM	i
CC(C)(CNC(=S)NCCc1ccccc1)CNC(=S)NCCc1ccccc1	i	i	i	35.5µM	i
CCC(=O)N1c2ccccc2CC1C(=O)NCCc1ccccc1Cl (stereo not drawn)	nt	i	i	nt	nt
CC(C)c1ccc(NC(=O)c2cnn(-c3ccccc3)c2NC(=O)c2ccco2)cc1	?	i	i	40µM	i
N#C/C(=C\Nc1ccccc1O)c1nc2ccccc2o1	i	?	i	50µM	i
O=C(CN1CCN(C(=O)c2ccccc2)CC1)Nc1cc(S(=O)(=O)N2CCCC2)ccc1Cl	i	i	i	?	i
COc1ccc(C(=O)/C=C2/C(=O)Nc3ccccc32)cc1	?	i	i	i	i
CCc1ccc(NCc2cc3ccc(OC)cc3n(CC(=O)Nc3ccccc3OC)c2=O)cc1	nt	nt	i	nt	nt
CCc1cccc(-n2c(=O)c3cccnc3n2CC(=O)Nc2ccc(OC)c(Cl)c2)c1	nt	i	i	nt	nt
CCCSc1nc2c(c(=O)[nH]1)C(c1ccc(O)c(OCC)c1)CC(=O)N2 (stereo not drawn)	nt	i	i	nt	nt
O=C(COC(=O)c1ccccc1)Nc1ncc([N+](=O)[O-])s1	i[15.4 µM]	i	nt	i	i
CCOC(=O)c1ccc(NC(=S)NNC(=O)c2cc(-c3cccnc3)nc3ccccc23)cc1	i	i	i	i	i
Cc1cc(C)nc(SCc2cc(=O)c(OC(=O)c3ccc(Cl)c([N+](=O)[O-])c3)co2)n1	i	i	i	35.5µM	i
SMILES	gsp ag	RXFP1 antag	RXFP1 agonist	gsp antag	TSHR antag
Cc1cc2oc(C(=O)N(Cc3ccco3)Cc3ccccc3Cl)c(C)c2cc1C	nt	nt	i	nt	nt
CC(=O)N1CCN(S(=O)(=O)c2cccc(C(=O)Nc3ccc4c(c3)OCO4)c2)CC1	i[15.4 µM]	i	i	11µM	i
CNC(=O)C(C)c1ncc(C(F)(F)F)cc1Cl (stereo not drawn)	i[15.4 µM]	i	i	i	i
O=C(CSc1n[nH]c(-c2ccc(F)cc2)n1)NCc1ccccc1Cl	nt	i	i	nt	nt
CCN(CC)c1ccc(NC(=O)c2cnn3c(C(F)F)cc(-c4ccccc4)nc23)cc1	nt	i	i	nt	nt
COC(=O)c1sc(NC(=O)c2cc(-c3ccccc3)nc3ccccc23)c(C#N)c1C	i	i	i	?	i
CC(=O)c1cccc(NS(=O)(=O)c2ccc(N/C=C/C(=O)c3ccc(F)cc3)cc2)c1	i[15.4 µM]	i	i	?	-73
CCOc1ccc(CCNC(=O)c2c(C)oc3ncn(CC(C)C)c(=O)c23)cc1OCC	nt	nt	i	nt	nt
COc1ccc2[nH]c3c(=O)n(CCCCC(=O)N4CCC(C(N)=O)CC4)c(=S)[nH]c3c2c1	i	-95	i	i	i

Compound activity as filed in PubChem.
